Test results: ChEMBL document CHEMBL3988442, “University of Dundee, Small-Polar-MMV Screening Library” (2021)
The whole screen tested about 48,000 compounds, of which about 13,000 (27%) showed an effect of 50% or more. Some of the results follow.

System: Wolbachia pipientis
Test: Anti-Wolbachia Cell-Based Screen
Type: functional
Parameters: scale not given: in the data most compounds retested in dose-response had high values
Conditions: 5 µM

| SMILES | Percent Effect [%] |
| --- | --- |
| CNC(=O)CN1CC[C@H]2CN(C(=O)c3cc[nH]n3)C[C@H]2C1.O=C(O)C(F)(F)F | 106.6 |
| Cc1cccc(COC2COC3(CCN(S(C)(=O)=O)CC3)C2)n1.O=C(O)C(F)(F)F (centres undefined) | 2.01 |
| O=C(Nc1ccc2c(c1)OCO2)N1CCN(CCn2cccn2)CC1 | 14.77 |
| O=C(CCC(=O)Nc1ccccc1)NCC(=O)c1ccc(F)cc1F | -8.283 |
| O=C(NCCOCCO)c1cccnc1Oc1ccc(Cl)cc1 | 144.4 |
| COc1cc(N2C[C@@H](C)[C@](O)(C3CC3)C2)nc(N)n1 | -24.25 |
| CC(C)OCCCNC(=O)CS(=O)(=O)Cc1ccc(C(C)C)cc1 | 60.49 |
| Cc1cc(CN(C)C(=O)c2cc3c([nH]c2=O)CCCC3=O)no1 | -8.225 |
| COCCCN(C)C(=O)c1cccc(Nc2cnccn2)c1 | 100 |
| COc1cccc2c1OCC(CNC(=O)CN(C)C1CCCC1)C2 (centres undefined) | -4.207 |
| CSc1ccsc1C(=O)NC(Cc1ccccc1)C(N)=O (centres undefined) | -23.55 |
| CC(NC(=O)N1CCC(OCc2ccccc2)CC1)c1nncn1C (centres undefined) | -3.035 |
| CN(Cc1cncnc1)[C@@H]1CN(C(=O)c2ccco2)[C@@H]2CCCO[C@H]12.O=C(O)C(F)(F)F | 99.89 |
| O=C(O)C(F)(F)F.O=S(=O)(c1ccc(F)cc1)N1CC[C@H]2[C@H]1CCN2c1ncccn1 | 5.126 |
| Cc1cccc(C(=O)N2CCCSCC2CN2CCCC2)c1 (centres undefined) | 114.9 |
| O=c1[nH]c(N2CCOCC2)nc2c1CN(Cc1cccnc1)CC2 | 111.6 |
| CCn1c(Cn2cncn2)nnc1C1CCN(Cc2ccc(C)o2)CC1 | -1.569 |
| CCc1cnc(CN2CCOC(c3nc(C)n[nH]3)C2)o1 (centres undefined) | -1.85 |
| NC(=O)CSc1ccccc1NCc1nc(C2CC2)no1 | -3.279 |
| COCCCNC(=O)CN(C)C1CCCN(c2cccnn2)C1 (centres undefined) | 138.8 |
| Cn1cnnc1S(=O)(=O)Cc1cc(Cl)c2c(c1)OCO2 | -6.914 |
| CC(C)N1CCC(c2ccnc3c(C(=O)N4CCOCC4)ncn23)CC1 | -16.45 |

| SMILES | Percent Effect [%] |
| --- | --- |
| Cn1ccc(C(=O)NC2CCC23CCN(C(=O)c2ccnnc2)CC3)c1 (centres undefined) | 9.055 |
| COCC(=O)N1C[C@H]2CCCC(OCc3cccnc3)[C@H]2C1.O=C(O)C(F)(F)F (some centres undefined) | -11.84 |
| Cc1cc2nc(C3CCCCC3)c(-c3ccnc(NCCO)n3)cn2n1 | 91.18 |
| COC1CCN(C(=O)Nc2ccccc2)CC(=O)N(C)c2ccccc21 (centres undefined) | 112.2 |
| Cn1ccnc1CN1CC[C@@H]2[C@@H](CCC(=O)N2CCc2c[nH]cn2)C1 | 16.03 |
| CCCS(=O)(=O)CC(=O)NC(C)c1cccc(-n2cccn2)c1 (centres undefined) | -8.263 |
| O=C(Nc1ncn(Cc2cccc(Br)c2)n1)C1CCC1 | 6.264 |
| Cc1cnc(N2C[C@H]3CN(Cc4csc(C)n4)C(=O)[C@H]3C2)nc1.O=C(O)C(F)(F)F | -0.6865 |
| c1csc(CCC2CCCCN2Cc2noc(C3CC3)n2)c1 (centres undefined) | 94.56 |
| CC(C)(NS(C)(=O)=O)c1nc(-c2cccc(Cl)c2)no1 | 115.9 |
| CC(=O)N1CCCC1c1nccnc1Nc1ncccn1 (centres undefined) | 114.6 |
| Cc1cc(CN2CCN(C(c3ccccc3)c3ccccc3)CC2)no1 | -4.667 |
| Cc1c(C(=O)NC2(C#N)CCCC2)nnn1-c1ccccc1Cl | -3.476 |
| CC(C)(C)[S+]([O-])CCNC(=O)c1ccc(Cl)c2cccnc12 (centres undefined) | -0.5335 |
| Cc1noc(CN2CCN(C(C)C(=O)NCc3cccs3)CC2)n1 (centres undefined) | 10.97 |
| Cc1nc(C)n(CC2CCCN2Cc2ccc(F)cc2C#N)n1 (centres undefined) | -2.788 |
| CCOCc1cncc2c1CCN(S(=O)(=O)c1ccc(C)cc1)C2 | 7.269 |
| COCC(=O)N1CCCC1c1nccnc1Nc1nc(C)cs1 (centres undefined) | 111.3 |
| CCC(NC(=O)c1cccc(N2CCCC2=O)c1)c1ccc(OC)cc1 (centres undefined) | -14.69 |
| Clc1cncc(N2CCCC2c2nnc3n2CCCCC3)n1 (centres undefined) | 118.9 |
| O=C(O)c1cn(CC2CCCN(c3nc4ccccc4s3)C2)nn1 (centres undefined) | -26.21 |
| Cc1ccc(CNC2(Cc3cc(CO)on3)COC2)o1 | -19.01 |

| SMILES | Percent Effect [%] |
| --- | --- |
| Cc1ccccc1CN1CCN(C(=O)CCn2ccccc2=O)CC1 | -43.85 |
| N#Cc1cccc(CNc2cc(CO)ccc2Cl)c1 | -41.9 |
| CN1CC(c2ccccc2)CC12CCN(C(=O)c1cncc(Cl)c1)CC2 (centres undefined) | 1.146 |
| CC(C)C(=O)N1CCC(c2nc(O)cc(-c3ccncc3)n2)CC1 | -8.577 |
| CC(C)Nc1nc(N2CCCC2)nc2c1CN(C(C)C)CC2 | 4.85 |
| COc1ccc2cccc(CC(=O)NCc3n[nH]c(=O)[nH]3)c2c1 | 5.869 |
| CCc1cnc(N2C[C@@H]3[C@@H](C(=O)N(C)C)CCS(=O)(=O)[C@@H]3C2)nc1 | 108.3 |
| CCOc1ccc(C(=O)NC2CCN(c3ncccn3)CC2)cc1C | 5.908 |
| Cc1ccc(OCCCNC(=O)Cc2nc3ncccn3n2)cc1 | -3.394 |
| Cc1cnc2c(c1)N(C(=O)c1ccc(=O)n(C)c1)CCO2 | 10.48 |
| O=C(C1CCCN(Cc2ccccc2)C1)N1CCc2sccc2C1 (centres undefined) | 14.78 |
| CS(=O)(=O)Cc1nc(CNc2c(F)cc(F)cc2F)cs1 | 22.22 |
| CCN(C(=O)CN1CCCC1c1ccc(F)cc1)c1ccccc1C (centres undefined) | -2.599 |
| Fc1cccc2c1CCC2NCc1ccc(N2CCOCC2)cc1 (centres undefined) | 19.23 |
| Cc1ccsc1CN(c1nc(CCN)nc2ccccc12)C1CC1 | -10.53 |
| Cc1ccc(CC2CCCN(S(C)(=O)=O)C2)nc1 (centres undefined) | 114.6 |
| CCc1noc(CC)c1CC(=O)N1CCC(C(=O)NC(C)C)CC1 | -12.02 |
| Cc1cccc(S(=O)(=O)N2Cc3nccn3CC(CN(C)C)C2)c1 (centres undefined) | 117.9 |
| O=C(NCc1cc2n(n1)CCCNC2)c1cn2cc(Cl)ccc2n1 | -5.425 |
| N#Cc1ccc(F)c(CNC(=O)NCCC(=O)NC2CCCC2)c1 | 6.795 |
| CN(C(=O)c1cccnc1OCC(F)F)c1ccc2c(c1)CCO2 | -7.463 |
| COc1ccc(CN2CCCC2Cn2nc(C)nc2C)cc1F (centres undefined) | -0.5946 |

| SMILES | Percent Effect [%] |
| --- | --- |
| O=C(c1ccc2ncsc2c1)N1CCC(C(=O)O)(n2cccn2)CC1 | -48.02 |
| COc1cccc2c1CCC2NC(=O)NCc1csc(N(C)C)n1 (centres undefined) | 7.815 |
| CSc1ccc(C(=O)N2CCCC(Nc3ccc(F)cc3)C2)cc1 (centres undefined) | -32.55 |
| CC(C)c1nc(/C=C/c2cnn(-c3ccccc3)c2)ncc1C(=O)O | -2.711 |
| Cc1ccc(C(=O)NCC(C)Cn2cccn2)c(=O)[nH]1 (centres undefined) | -11.2 |
| Cc1nccc(CNC(=O)CCc2c(C)nc3cc(O)nn3c2C)n1 | 98.09 |
| O=C(Nc1ccccc1)C1=NOC2(CCCN(C(=O)C3CCCC3)C2)C1 (centres undefined) | 104.4 |
| COCCNC(=O)Cn1c(C)cc2nc(SC)n(CC(C)C)c(=O)c21 | 0.09267 |
| CC(C)(C)n1nc(C(=O)NC2CCN(CC(N)=O)CC2)cc1C1CC1 | 128.2 |
| CC(C)c1n[nH]c(C2CN(CC(=O)N(C)Cc3ccco3)CCO2)n1 (centres undefined) | -2.203 |
| CCn1ccc(NC(=O)CN2C(=O)C(C)(C)c3ccccc32)n1 | 112.9 |
| O=C(Cc1ccccn1)N1CCc2nc(-c3cnccn3)nc(O)c2C1 | -13.11 |
| C[C@@H]1CN(C2(C(=O)N3CCSCC3)Cc3ccccc3C2)C[C@H](C)O1 | 1.613 |
| CC(C)c1ocnc1C(=O)NC1(c2cccc(F)c2)CCOCC1 | -15.1 |
| Cc1cncnc1C1CCN(CC2CC2)CC1 | 99.03 |
| COc1cc(C(=O)N2CCC3(CC2)Nc2ccccc2NC3=O)ccn1 | 31.29 |
| Cn1ncc2c1CCCC2NCc1ccc(OCc2cccnc2)cc1 (centres undefined) | 102.9 |
| Cn1cc(C2CC(=O)NC23CCN(CC2CC2)CC3)cn1.O=C(O)C(F)(F)F (centres undefined) | -10.6 |
| CCNc1cc2c(nn1)CCN(C(=O)C1Cc3ccccc3O1)C2 (centres undefined) | -6.016 |
| CC(C)Oc1ncnc2c1CCN(c1cc(C(F)(F)F)ncn1)CC2 | -5.603 |
| CCCSc1ncc(-c2nccn2CCO)cn1 | -55.57 |
| CCOC(=O)CCCNC(=O)CN1CCN(c2ncccn2)CC1 | -1.703 |

| SMILES | Percent Effect [%] |
| --- | --- |
| CCC(O)CN(CC(=O)NC(=O)NC1CC1)c1ccccc1 (centres undefined) | -6.258 |
| C[C@H](c1ccc(F)cc1)n1c(C2CCC2)n[nH]c1=O | 13.77 |
| Cc1cn2c(=O)c(-c3ccnc(N(C)C4CCCCC4)n3)cnc2s1 | 84.88 |
| COCCOc1ccc(NC(=O)N2CCOC(C(N)=O)C2)cc1F (centres undefined) | 100.1 |
| CNC(=O)c1cccc(CN2CCC(N(C)Cc3nnc(C)o3)C2)c1 (centres undefined) | 0.9226 |
| CC(C)CNC(=O)[C@H]1CCS(=O)(=O)[C@@H]2CN(Cc3ccc(Cl)cc3)C[C@H]12.O=C(O)C(F)(F)F | 20.84 |
| Cc1nc(CN2CCc3ncnc(C4CCOC4)c3CC2)cs1.O=C(O)C(F)(F)F (centres undefined) | -5.983 |
| CN1CC2(COCCN(c3ncccn3)C2)OCC1=O (centres undefined) | -2.048 |
| Cc1cnn(CCCn2c(C)cc(C(F)(F)F)cc2=O)c1 | -18.2 |
| COC(=O)C(c1cc(F)ccc1F)N(C)C(=O)c1cnccn1 (centres undefined) | 118.4 |
| O=C(Nc1nc2c(s1)CN(S(=O)(=O)C1CC1)CC2)c1c(F)cccc1F | -9.469 |
| O=C(NCC(O)c1cccs1)c1cccc(Cl)c1 (centres undefined) | -18.24 |
| O=C1CCCN1c1cccc(CNCc2cc(F)ccc2F)c1 | -5.013 |
| C[C@@H]1CN(c2nc(N)nc3c2CCC3)C[C@]1(C)O | -4.313 |
| COc1ccc2c(C)c(C(=O)NCCCc3csc(N)n3)oc2c1 | -14.38 |
| c1ccc(N2CCN(Cc3cnc(C4CCCCO4)nc3)CC2)cc1 (centres undefined) | 50.77 |
| O=C(NCC(O)COc1ccccc1)C1(c2ccc(F)cc2)CC1 (centres undefined) | -6.241 |
| O=c1ccc2c(n1Cc1ccncc1)CCN(C1CCOC1)CC2 (centres undefined) | 8.67 |
| CC(=O)NCC(=O)N1CCC2(CC1)NC(=O)CC2c1cnn(C)c1 (centres undefined) | 117.4 |
| CC(C)NC(=O)C1CN(C(=O)c2cccs2)CC12CCOCC2 (centres undefined) | -10.16 |
| Cc1nc(C)n(CC2CCCN(CCc3ccccn3)C2)n1 (centres undefined) | -0.6255 |
